Calls of active or inactive are those of the source. Where a call stands in place of a potency, no number is given. The call rests on the fitted dose curve; in most records, active means well fitted activation curve with a large enough effect in the repeat runs; inconclusive means weak or mixed curves; inactive means flat fitted curve, though single readings scatter.
Biological target: KiSS-1 receptor (Homo sapiens) (UniProt Q969F8)
Test: Human kisspeptin (KISS1R) small molecule agonists, calcium flux assay in KISS1R-HEK293 cells (AID 1920064)
Conditions: KISS1R-HEK293, calcium flux fluorescence, agonist; series mostly up to 76.8 µM
Text: National Center for Advancing Translational Sciences [NCATS]
Division of Preclinical Innovation [DPI]
U.S. Environmental Protection Agency [EPA]
National Institutes of Environmental Health Sciences [NIEHS]
National Toxicology Program [NTP]
U.S. Food and Drug Administration [FDA]
Kisspeptin and its receptor KISS1R play key roles in mammalian reproduction due to their involvement in the onset of puberty and control of the hypothalamic-pituitary-gonadal axis such as regulates GnRH release from the hypothalamus. The kisspeptin/KISS1R system also plays a direct role in peripheral organs (including the ovary, testis, uterus, and placenta) and is implicated in reproductive diseases such as miscarriage and polycystic ovary syndrome (PCOS). Abnormal KISS1R activity is associated with abnormal puberty, infertility, endometriosis, and hormone-dependent tumors. The KISS1 receptor (KISS1R, also called GPR54), a G-protein-coupled receptor (GPCR), acts (through phospholipase C) to increase intracellular inositol trisphosphate and then release intracellular calcium stores. Cell-based KISS1R-HEK293 assay is using HEK293 cells that have been genetically engineered to express the human KISS1R, which activity can be measured by calcium signaling. A compound/drug can activate (agonist) KISS1R that can be monitored by levels of intracellular calcium.
KISS1R-HEK293 cells developed by Codex Corp contain human KISS1R gene, which was stably integrated into HEK 293 cells. The compound activation can be detected by fluorescence intensity via calcium flux assay. This cell line has been used to screen the Tox21 10K compound library to identify agonists of KISS1R.
KISS1R-Hek293 cells were dispensed at 1500 cells/4uL/well in 1536-well black wall/clear bottom plates using a multidrop dispenser. After the assay plates were incubated at a 37 C/5% CO2 incubator for 18 hours, 4 microL of Calcium Dye Solution was added to each well. The plates were incubated at 37 C for 1 hour. And then 23 nL of compounds dissolved in DMSO, positive controls, or DMSO only was transferred to the assay plate by a pin tool station. The fluorescence intensity in the plates was measured using FDSS 7000EX kinetic plate reader with a filter set of Ex/Em=480/540 for 3 min at 1 sec intervals. Each test compound was measured at 15 concentrations and in triplicates.
Potency means the concentration at half of the fitted maximal effect.

Sequence of KiSS-1 receptor (Homo sapiens) (Q969F8 whole entry, looked up): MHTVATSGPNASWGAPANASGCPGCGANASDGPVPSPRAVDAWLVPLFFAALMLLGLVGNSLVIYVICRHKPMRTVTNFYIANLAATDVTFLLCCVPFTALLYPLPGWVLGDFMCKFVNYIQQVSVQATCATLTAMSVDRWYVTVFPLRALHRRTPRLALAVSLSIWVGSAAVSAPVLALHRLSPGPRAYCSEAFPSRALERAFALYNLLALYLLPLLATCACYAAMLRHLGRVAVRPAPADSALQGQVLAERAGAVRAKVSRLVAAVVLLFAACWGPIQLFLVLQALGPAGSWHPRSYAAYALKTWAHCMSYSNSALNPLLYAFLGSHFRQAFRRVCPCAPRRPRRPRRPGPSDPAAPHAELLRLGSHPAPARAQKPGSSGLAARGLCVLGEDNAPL

Row | Structure (SMILES) | Potency
1 | COc1cccc(C(=O)CCN[C@@H](C)[C@H](O)c2ccccc2)c1 | inactive
2 | CC(C)(C)C(=O)C(Oc1ccc(Cl)cc1)n1cncn1 (stereo not given) | inactive
3 | CCCCCCCCCCCCCCC(Br)C(=O)O (stereo not given) | inactive
4 | CCCC[N+]1(C)[C@@H]2CC(OC(=O)[C@H](CO)c3ccccc3)C[C@H]1[C@@H]1O[C@@H]12 (stereo not given in full) | inactive
5 | SCc1ccccc1 | inactive
6 | C=CCOC(=O)c1ccccc1N | inactive
7 | COP(=O)(OC)O/C(C)=C/C(=O)N(C)C | inactive
8 | CNC(=O)Oc1ccc(N(C)C)c(C)c1 | inactive
9 | O=C(CCl)C(Cl)Cl | inactive
10 | CC(C)(C)C(O)/C(=C\c1ccc(Cl)cc1Cl)n1cncn1 (stereo not given) | inactive
11 | O=C(O)COc1ccc(Cl)cc1 | inactive
12 | OC(c1ccc(Cl)cc1)(c1ccc(Cl)cc1)C(Cl)(Cl)Cl | inactive
13 | O=CNC(N1CCN(C(NC=O)C(Cl)(Cl)Cl)CC1)C(Cl)(Cl)Cl (stereo not given) | inactive
14 | CC(C)(c1cc(Cl)c(O)c(Cl)c1)c1cc(Cl)c(O)c(Cl)c1 | inactive
15 | O=C(O)C(F)(F)C(F)(F)C(F)(F)C(F)(F)C(F)(F)C(F)(F)C(F)(F)C(F)(F)C(F)(F)F | inactive
16 | CCC1(CC)C(=O)N=C(O)NC1=O | inactive
17 | Cc1cc2c3c(c1)C(c1ccccc1)=N[C@@H](NC(=O)c1ccncc1)C(=O)N3CC2 | inactive
18 | COc1cc(OC)c(OC)cc1C=O | inactive
19 | CCOC(=O)NC(=S)Nc1ccccc1NC(=S)NC(=O)OCC | inactive
20 | CCC1(CCC(C)C)C(=O)NC(=O)NC1=O | inactive

Row | Structure (SMILES) | Potency
21 | CC(O)(CS(=O)(=O)c1ccc(F)cc1)C(=O)Nc1ccc(C#N)c(C(F)(F)F)c1 (stereo not given) | inactive
22 | CCSC(C)CC1CC(=O)C(/C(CC)=N/OC/C=C/Cl)=C(O)C1 (stereo not given) | inactive
23 | Cc1nc(N(C)C)nc(OC(=O)N(C)C)c1C | inactive
24 | CCN(CC)CCc1c[nH]c2ccccc12 | inactive
25 | CCN(C(C)=O)c1cccc(-c2ccnc3c(C#N)cnn23)c1 | inactive
26 | Cc1cc(C)c(C2=C(OC(=O)CC(C)(C)C)C3(CCCC3)OC2=O)c(C)c1 | inactive
27 | COC(=O)C(C)N(C(=O)c1ccco1)c1c(C)cccc1C (stereo not given) | inactive
28 | CC(=O)CCc1ccc2c(c1)OCO2 | inactive
29 | Cn1cc(C2=C(c3cn(C4CCN(Cc5ccccn5)CC4)c4ccccc34)C(=O)NC2=O)c2ccccc21 | inactive
30 | C#C[C@]1(O)CC[C@H]2[C@@H]3CCC4=CC(=O)CCC4=C3C=C[C@@]21CC | inactive
31 | O=C(C(Cl)(Cl)Cl)C(Cl)(Cl)Cl | inactive
32 | CCc1ccccc1N | inactive
33 | CCC(C(N)=O)N1CCCC1=O (stereo not given) | inactive
34 | CCCCC(O)(Cn1cncn1)c1ccc(Cl)cc1Cl (stereo not given) | inactive
35 | O=C(N[C@H](c1ccccc1)[C@@H]1CN2CCC1CC2)c1c(Cl)ccc(C(F)(F)F)c1Cl | inactive
36 | CC(C)(C)OO | inactive
37 | CCC[CH2][Sn]([CH2]CCC)([CH2]CCC)[O]C(=O)c1ccccc1 | 19.5 µM (active)
38 | O.O.O.O.O.O.O.O=S(=O)([O-])[O-].[Co+2] | inactive
39 | CC(=O)O.CC(=O)O.CC(=O)O.CC(=O)O.CC(=O)O.CC(=O)O.CC(=O)O.O.O.[Cr].[Cr].[Cr] | inactive
40 | CCCSP(=S)(OCC)Oc1ccc(Cl)cc1Cl (stereo not given) | inactive

Reference: PubChem BioAssay (Tox21)
